# Source: PubChem
# PAX8 inh HTS: inhibitors of PAX8-driven TPO luciferase reporter, primary screen, RMG-I cells, single concentration. SteadyGlo, 24 h. inhibition, % at 12.6 µM. 1.2% of 360,000 active;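 active = mean replicate inhibition at least 60% with every replicate also reaching 60%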;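 also: luciferase light reporting Pax8 driven TPO promoter activity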
# Shn3 inh set2: reduction of Shn3 3'UTR firefly luciferase signal, primary screen, Schnurri-3 inhibitor project, cell-based, Clone20 osteoblasts, set 2. 0.52% of 360,000 active. Clone20 osteoblast Shn3 3'UTR firefly luciferase, 24 h. inhibition, % at 12.5 µM;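 active = mean inhibition of at least 75% with every replicate also reaching 75%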
# EWS-Fli block: EWS/Fli-driven NR0B1 reporter inhibitors, primary screen, A673 cells, NR0B1 luciferase, luminescence, MLPCN library; AID 651661, 2012; 0.67% of 350,000 active; viability-normalised; inhibition, % at 12.6 µM;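 active = mean inhibition of at least 50% after viability correction, with every replicate also passing that limit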;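 also: firefly luciferase signal divided by Alamar Blue viability fluorescence both relative to DMSO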
# LGR2 antag: inhibitors of bursicon-induced LGR2 CRE-luciferase signal, primary screen, cell-based, HEK293, CRE-luciferase reporter, bursicon stimulation; bursicon-stimulated, 4 h; Drosophila bursicon receptor LGR2 (rickets); 0.35% of 380,000 active; AID 720647, 2013; inhibition, % at 9.99 µM;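 active = drop in luminescence signal, shown as inhibition above about 50% in the replicate tests, limit read from the data, passing the limit was not always enough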;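 also: agonist challenge used bursicon conditioned medium at about half maximal strength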
# LMP1 NFkB inh: EBV LMP1-driven NF-kappaB luciferase reporter inhibitors, primary screen, cell-based, luminescence, single point. LMP1-induced NF-kappaB luciferase reporter cells. inhibition, % at 12.5 µM. 0.69% of 350,000 active. AID 504558, 2011; in the data active = inhibition above about 41%
# TRPM1 prom inh: inhibitors of MITF-dependent TRPM1 promoter reporter, primary screen, cell-based, SK-MEL-5, single point, luciferase; SK-MEL-5 TRPM1 promoter luciferase, 24 h; inhibition, % at 12.5 µM; 0.83% of 330,000 active;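 active = mean inhibition across replicates of 60% or more, whatever share of single replicates reaches that level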
# Hits are given with their value; – = inactive; · = not tested or not shown. Rows were chosen to be rich in hits. Some 2.2% of all compounds tested hit in one or more screens of this group.
SMILES,PAX8 inh HTS,Shn3 inh set2,EWS-Fli block,LGR2 antag,LMP1 NFkB inh,TRPM1 prom inh
Cc1nnc(SCC(=O)Nc2cc(C(C)(C)C)nn2-c2ccccc2)s1,–,–,·,–,–,–
CN(C)C(=O)c1cccc(-c2ccc(C3[C@@H]4CN(S(=O)(=O)Cc5ccccc5)C[C@H]3N4)cc2)c1 (stereo partly specified),–,·,–,–,·,·
COc1ccc(CCC(=O)Nc2cc([N+](=O)[O-])ccc2OC)cc1,–,–,·,–,–,–
CCN1[C@@H]2c3cccc(=O)n3C[C@@H]2[C@@H](CO)[C@@H]1C(=O)N1CCc2ccccc2C1,–,·,–,–,·,·
Cc1ccc(S(=O)(=O)N(C)C[C@H]2OCCCC[C@@H](C)Oc3ccc(NS(=O)(=O)c4ccc(F)cc4)cc3C(=O)N([C@H](C)CO)C[C@H]2C)cc1,–,·,–,–,·,·
O=CNc1cc(-c2ccccc2Oc2ccccc2)cn2c(-c3ccc(F)cc3)cnc12,–,–,–,–,·,·
C[C@@H]1CN([C@H](C)CO)C(=O)c2cc(NC(=O)Nc3ccc(C(F)(F)F)cc3)ccc2O[C@@H](C)CCCCO[C@@H]1CN(C)Cc1ccc2c(c1)OCO2,89,·,–,–,·,·
COc1ccc(NC(=O)N[C@@H]2CC[C@@H](CCNC(=O)c3cc(Cl)cc(Cl)c3)O[C@@H]2CO)cc1,–,·,–,–,·,·
O=C(c1ccccc1)N1CC(=O)N2[C@H](CO)[C@H](c3ccc(C#Cc4ccccc4)cc3)[C@H]2C1,·,·,·,–,·,·
CN1/C(=C\C=N\NC(=O)c2ccc(O)cc2)C(C)(C)c2ccccc21,–,88,·,–,–,–
Fc1ccc(-c2cn3ccccc3n2)cc1,–,–,–,–,–,–
O=C(NCCNC(=O)Oc1cccc2ccccc12)Oc1cccc2ccccc12,–,90,–,–,–,–
CCCCC/C=C\C/C=C\C/C=C\CCCCC(=O)O,–,–,–,·,53,–
Cc1onc(-c2ccccc2)c1-c1nnc(-c2ccccc2C(F)(F)F)o1,–,–,–,–,–,–
O=C(Nc1nc2cc3c(cc2s1)OCO3)c1ccco1,–,–,64,71,58,–
C[C@H]1CN([C@@H](C)CO)C(=O)Cc2cc(NC(=O)NC3CCCCC3)ccc2O[C@H]1CN(C)S(=O)(=O)c1ccc(Cl)cc1,79,·,–,–,·,·
O=C(Nc1ncccc1O)c1ccc(S(=O)(=O)NCc2ccco2)cc1,–,–,–,–,43,·
COc1cc(C#Cc2c(-c3cncn3C)n(C)c3ccc(-c4ccc5[nH]ccc5c4)cc23)cc(OC)c1,–,–,–,–,–,–
CNc1nc(N)c([N+](=O)[O-])c(N2CCCCCC2)n1,–,–,–,–,–,–
CO[C@H]1CN(C)C(=O)c2cc(NC(C)=O)ccc2OC[C@@H](C)N(Cc2cccnc2)C[C@H]1C,–,·,–,–,·,·
Cc1cc(C)n(-c2nc(N(c3ccccc3)c3ccccc3)nc(-n3nc(C)cc3C)n2)n1,·,–,·,·,–,71
C[C@@H](NC(=O)C[C@@H]1C[C@@H]2c3cc(NS(C)(=O)=O)ccc3O[C@@H]2[C@@H](CO)O1)c1ccccc1,–,·,–,–,·,·
CCC(C)[C@H](NC(=O)NCc1cccnc1)C(=O)OC (stereo partly specified),–,–,–,–,52,–
O=C1C(=C(c2ccccc2)N2CCOCC2)Cc2ccccc21,113,98,60,107,64,·
CN1/C(=C\C=N\NC(=O)c2cccnc2)C(C)(C)c2ccccc21,–,–,–,–,–,–
SMILES,PAX8 inh HTS,Shn3 inh set2,EWS-Fli block,LGR2 antag,LMP1 NFkB inh,TRPM1 prom inh
COc1cc(C2c3cc4c(cc3OC(Nc3ccc(C(=O)O)cc3)C2C)OCO4)cc(OC)c1OC (stereo unspecified),–,–,52,–,–,–
COc1ccc(S(=O)(=O)Nc2cccc3c2O[C@H](CN(C)Cc2ccc(C(=O)Nc4ccccc4N)cc2)[C@@H](C)CN([C@@H](C)CO)C3=O)cc1,–,·,–,–,·,·
Cc1ccccc1-n1nc(C(=O)c2cccs2)cc(-c2nc3ccccc3[nH]2)c1=N,–,–,·,·,–,–
COCC#Cc1cnc2c(c1)C(=O)N([C@H](C)CO)C[C@H](C)[C@H](CN(C)C(=O)c1cccc(F)c1)O2,–,·,–,–,·,·
O=C(Cc1ccc(N2CCNC2=O)cc1)N1CCCC(Nc2cccc(F)c2)C1 (stereo unspecified),–,–,55,–,–,–
COc1cc(/C=C2\SC(=Nc3ccccc3)N(CCc3c[nH]c4ccccc34)C2=O)ccc1OC(C)C(=O)O (stereo unspecified),·,–,·,–,–,–
COc1ccc(-c2ccccc2C2Cc3nnccc3CN2)cc1 (stereo unspecified),72,·,–,–,·,·
CC1=CC(C)(C)N(S(=O)(=O)c2ccc(F)cc2)c2ccc(C)cc21,·,–,·,–,–,–
Cc1ccc(S(=O)(=O)NCC[C@H]2CC[C@H](NC(=O)NC(C)C)[C@@H](CO)O2)cc1,–,·,–,–,·,·
CCCOc1ccc(N)cc1N,·,–,·,·,54,–
CN1CCN(S(=O)(=O)c2ccc(Sc3nnnn3-c3ccccc3)c([N+](=O)[O-])c2)CC1,–,87,–,·,–,88
Nc1nc(C(=O)N2CCOCC2)nn1S(=O)(=O)c1ccc(Cl)cc1,–,–,·,·,–,–
CCN(CC)CCNC(=O)c1ccc(NC(=O)c2cccc(S(=O)(=O)N(C)C3CCCCC3)c2)cc1,–,–,–,·,–,73.2
COc1ccc2c3c(n(C)c2c1)[C@H](CO)N(C(=O)CN1CCOCC1)CC31CN(Cc2ccncc2)C1,·,·,–,–,·,·
C[C@H](CO)N1C[C@H](C)[C@H](CN(C)Cc2ccc3c(c2)OCO3)OCCCC[C@H](C)Oc2ccc(NS(=O)(=O)c3ccc(Cl)cc3)cc2C1=O,76,·,–,–,·,·
O=C(OCc1nc2ccccc2s1)[C@@H]1CCCN1S(=O)(=O)c1ccccc1F,·,–,·,·,77,–
Cc1csc2sc(-c3ccnc(SCC(=O)NCc4ccccc4)n3)c(C)c12,–,–,55,–,–,–
COCC(=O)N1C[C@@H](C)[C@H](OC)CN(C)C(=O)c2ccc(NC(=O)c3cc(C)on3)cc2OC[C@@H]1C,–,·,–,–,·,·
CCCCC(=O)NC(c1ccc(Cl)cc1)c1ccc2cccnc2c1O (stereo unspecified),73.4,85.9,–,–,67.1,·
COc1ccc(C(=O)CC(=O)c2ccccc2O)cc1,–,–,–,–,–,–
COc1ccc(S(=O)(=O)Nc2ccc3c(c2)C(=O)N([C@@H](C)CO)C[C@@H](C)[C@@H](CN(C)Cc2ccc(C(F)(F)F)cc2)OCCCC[C@@H](C)O3)cc1,105,·,–,–,·,·
C[C@@H]1CN([C@H](C)CO)C(=O)c2cc(NC(=O)CCC(F)(F)F)ccc2O[C@@H](C)CCCCO[C@@H]1CN(C)Cc1ccc(C(F)(F)F)cc1,83,·,–,–,·,·
